Measured values reported in paper PMC4552634, “A New Set of Chemical Starting Points with Plasmodium falciparum Transmission-Blocking Potential for Antimalarial Drug Discovery” (PLoS ONE, 2015).
Where two headings read alike, the source gives them in different places. About 3,200 (25%) of roughly 13,000 compounds showed an effect of 50% or more. The list shows a part of the results.

Tested on: P. falciparum stage V gametocytes
Design: BacTiter-Glo ATP luminescence viability of purified stage V gametocytes in 384-well plates, per cent inhibition versus DMSO
Details: 48 h, 5 µM, inhibitor

Structure (SMILES)	% Inhibition	% Inhibition (% Inhibition)
Cc1nnc2c(N(C(=O)NCCc3ccccc3)C(=O)NCCc3ccccc3)cc3cc(Cl)ccc3n12 [TCMDC-135524]	21.17%	–
Cc1cnc(NCC2CCCCC2)nc1N[C@@H](CC(C)C)C(=O)Nc1ccccc1 [TCMDC-134751]	-31.13%	–
COc1ccc(NC(=O)/C=C/c2ccccc2Cl)cc1OCCN1CCC(N2CCN(C)CC2)CC1 [TCMDC-140757]	11.04%	–
CCCCCCCOc1ccc(NC(=O)Nc2ccc(Cn3ncc(N4CCCNCC4)c(Cl)c3=O)cc2)cc1 [TCMDC-133318]	42.33%	–
c1ccc(CN2CCC(NCc3ccc(-c4cncc5ccccc45)cc3)CC2)cc1 [TCMDC-134153]	14.12%	–
COc1ccc(CCNC(=O)c2ccccc2O)cc1-c1ccc(C(C)(C)C)cc1 [TCMDC-136182]	40.5%	–
Cc1cc(CN2CCC(N3CC(c4ccccc4)(c4ccccc4)OC3=O)C2)ccc1O (stereo not drawn) [TCMDC-136072]	-30.84%	–
CCOC(=O)C(C#N)NC(=O)C=Cc1ccccc1 (stereo not drawn) [TCMDC-131634]	-4.008%	–
CN(C)CC1CCCN1Cc1ccccc1-c1cnn(C)c(=O)c1Oc1ccc(F)cc1 (stereo not drawn) [TCMDC-135098]	10.73%	–
CCOC(=O)c1c(C)n(-c2ccccc2)c2ccc(O)cc12 [TCMDC-125483]	-27.27%	–
COc1ccc2[nH]cc(C3CC4CCC(C3)N4CCC3CCN(C(=O)/C=C/c4ccc(Cl)c(Cl)c4)CC3)c2c1 (stereo not drawn) [TCMDC-139670]	106%	–
CCc1c(C)c2ccc3c(c2oc1=O)CN(CCc1ccc(F)cc1)CO3 [TCMDC-125082]	34.69%	–
O=c1cc(NCCCNC2CCCc3c2ccc2ccccc32)[nH]c2ccccc12 (stereo not drawn) [TCMDC-139366]	0.6782%	–
CC[C@H]1CN2CC[C@@H]1C[C@H]2[C@H](O)c1cc(N2CCC(CO)CC2)nc2ccc(OC)cc12 [TCMDC-141418]	34.66%	–
CC(=O)Nc1nc(C(=O)Nc2ccc(-c3cccc(-c4nc5ccc(C(F)(F)F)cc5[nH]4)c3)cc2)cs1 [TCMDC-137129]	-34.14%	–
NC(=NCCc1ccc(Cl)c(Cl)c1)c1ccc2ccccc2c1 [TCMDC-137525]	0.5254%	–
Cc1[nH]c(C)c(-c2ccc(-c3ccc(OC(F)(F)F)cc3)cc2)c(=O)c1Cl [TCMDC-136060]	114.3%	–
O=C(N1CCN(c2ccc(C(F)(F)F)cc2[N+](=O)[O-])CC1)C(Cl)(Cl)Cl [TCMDC-124371]	-2.22%	–
N#Cc1ccc(C(=O)Nc2cccc(-c3ccc(CN4CCCC4)cc3)c2)cc1 [TCMDC-132639]	23.71%	–
O=C(Nc1cccc(-c2nc3ccccc3[nH]2)c1)c1ccc(-c2cccc([N+](=O)[O-])c2)o1 [TCMDC-125228]	18.9%	–
O=C(N[C@@H](Cc1ccccc1)C(=O)NCCN1CCCC1)c1ccc(O)c(-c2ccc(Cl)c(Cl)c2)c1 [TCMDC-140829]	26.26%	–
COc1ccc2c(ccc3c2ncc2c(=O)n(-c4ccccc4)[nH]c23)c1 [TCMDC-142015]	8.903%	–

Structure (SMILES)	% Inhibition	% Inhibition (% Inhibition)
Cc1cccc2nc(-c3ccc(-c4cccc(C(=O)NCCc5cn(C)cn5)c4)s3)[nH]c12 [TCMDC-132498]	-19.19%	–
CC[C@H]1CN2CC[C@H]1C[C@H]2[C@@H](O)c1cc(OCCCN(C)C)nc2ccc(OC)cc12 [TCMDC-131424]	22.54%	–
Cc1cc(-c2nc3cncc(-c4cccc(CN5CCCC5Cc5cccnc5)c4)c3n2C)nn1C (stereo not drawn) [TCMDC-135046]	-7.326%	–
Cc1cc(C)c(CON2C(N)=NC(N)=NC2(C)C)cc1C [TCMDC-131652]	-5.978%	–
NCC1CCCN1Cc1ccc(-c2cccc(-c3nc4ccc(C(F)(F)F)cc4[nH]3)c2)cc1 (stereo not drawn) [TCMDC-132990]	70.04%	–
CN(C)C(=O)c1ccc(CN(Cc2ccc3c(c2)OCCO3)Cc2ccc3c(c2)OCO3)cc1 [TCMDC-136612]	-1.47%	–
CN(C)CCNC(=O)c1ccc2c(c1)n(C1CCN(S(=O)(=O)c3ccc(-c4ccccc4)cc3)CC1)c(=O)n2CC1CCCCC1 [TCMDC-135414]	22.96%	–
Cc1cc(=O)c(-c2ccc(S(=O)(=O)c3ccc(Cl)cc3)cc2)c(C)[nH]1 [TCMDC-137417]	53.38%	–
Cc1cccc2nc(-c3cccc(-c4ccc(C(=O)NCCc5ccc(O)c(=O)[nH]5)cc4)c3)[nH]c12 [TCMDC-132490]	-25.23%	–
CN(C)CCCNc1ncnc2c1[nH]c1ccc(Br)cc12 [TCMDC-124583]	-18.04%	–
O=C(/C=C/c1cc(F)c(F)cc1F)N1CCC(CN2CCC(c3c[nH]c4ccccc34)CC2)CC1 [TCMDC-140383]	-20.73%	–
O=C(N[C@@H](CC1CCCCC1)C(=O)NCCc1ccc(Cl)c(Cl)c1)c1ccc(O)c(-c2ccc(Cl)c(Cl)c2)c1 [TCMDC-140874]	30.89%	–
O=c1[nH]c2c(c(O)c1[N+](=O)[O-])CCC2 [TCMDC-131385]	-1.405%	–
O=C(Nc1ccccc1)N(Cc1cccc(-c2cccc(CNCCc3ccccc3)c2)c1)C1CCN(Cc2ccccc2)CC1 [TCMDC-140587]	90.55%	–
COc1cccc(CNC[C@@H](O)[C@H](Cc2ccccc2)NC(=O)c2cc(C3CCCC3)cc(N3CCCCS3(=O)=O)c2)c1 [TCMDC-134523]	42.74%	–
Cc1ccc(CNC(=O)c2ccc(CN3CCCN(Cc4ccsc4)CC3)cc2)cc1 [TCMDC-136451]	11.88%	–
Cc1ccc(Cn2c(N3CCC(C(=O)NCc4cccs4)CC3)nc3ccccc32)cc1 [TCMDC-124400]	16.64%	–
Cc1ccc(C(=O)NCC2CCN(c3ccc(C(F)(F)F)cc3NC(=O)c3ccco3)CC2)cn1 [TCMDC-134179]	52.48%	–
CCCc1nc2c(N3CC(NC(=O)/C=C/c4ccccc4)C3)cccc2n1C1CC1 [TCMDC-134613]	8.32%	–
O=c1[nH]ccc2nc(N[C@@H]3CCNC3)nc(Nc3ccc4c(c3)S(=O)(=O)CC4)c12 [TCMDC-135044]	71.11%	–
CC(C)(C)c1ccc(OCC(=O)NC2CCN(c3ccnc4cc(Cl)ccc34)C2)cc1 (stereo not drawn) [TCMDC-133670]	64.95%	–
COc1ccc2nccc(N3CCC(SCCNS(=O)(=O)c4ccc5c(c4)OCCO5)C3)c2n1 (stereo not drawn) [TCMDC-134549]	-1.611%	–

Structure (SMILES)	% Inhibition	% Inhibition (% Inhibition)
CCN(CC)CCN1C(=O)c2oc3ccc(F)cc3c(=O)c2C1c1cccc(Cl)c1 (stereo not drawn) [TCMDC-124911]	13.72%	–
CCNc1cc(C(=O)N[C@@H](Cc2ccccc2)[C@H](O)CNCc2ccc3c(c2)OCCO3)cc(N2CCCCS2(=O)=O)c1 [TCMDC-135189]	-0.5627%	–
CC(C)n1ncc2c(C(=O)Nc3ccc(C#N)c(Cl)c3)cc(C3CC3)nc21 [TCMDC-125244]	-17.87%	–
NC(=O)Nc1ccc2cn[nH]c2c1 [TCMDC-131601]	13.14%	–
CC(C)CCNC(=O)C1Cc2c([nH]c3ccc(Br)cc23)C2(CCN(Cc3ccccc3)CC2)N1 (stereo not drawn) [TCMDC-141178]	102.8%	–
CCN1CCN(c2cc(C)c3cc(NC(=O)c4cccc(OC)c4)ccc3n2)CC1 [TCMDC-125573]	10.75%	–
CN(Cc1cnc2nc(N)nc(N)c2n1)c1ccc(C(=O)NC(CCC(=O)O)C(=O)O)cc1 (stereo not drawn) [TCMDC-123832]	–	33.25%
CCOC(=O)NCC(=O)Nc1cccc(-c2cccc(-c3nc4c(C)cccc4[nH]3)c2)c1 [TCMDC-137048]	-2.875%	–
O=C(NC1CC1)c1ccc(N2CCCCN2CCc2ccccc2)c(C(F)(F)F)c1 [TCMDC-135276]	0.5792%	–
COc1ccc(Nc2cc(C)nc(NCc3ccc4c(c3)OCO4)n2)cc1 [TCMDC-136332]	81.18%	–
CCc1cn2c3c(cc(C(=O)N[C@@H](Cc4ccccc4)[C@H](O)CNC(C)(C)c4cccc(OC)c4)cc13)N(C)S(=O)(=O)C2 [TCMDC-135393]	41.96%	–
COc1ccc(CCNc2ccnc3cc(Cl)ccc23)cc1OC [TCMDC-138550]	-32.91%	–
Cc1ccc(Nc2ccnc3ccc(C(F)(F)F)cc23)cc1O [TCMDC-138307]	-31.91%	–
Cl.Nc1nc(Nc2ccc(Cl)cc2)nc2ccccc12 [TCMDC-124354]	6.388%	–
Nc1nc(Cc2ccc(Cl)cc2)nc(Cc2ccc(Cl)cc2)n1 [TCMDC-137497]	78.01%	–
CC(C)(C)OC(=O)/C=C(\C(=O)OCc1ccc([N+](=O)[O-])cc1)c1csc(NC(c2ccccc2)(c2ccccc2)c2ccccc2)n1 [TCMDC-131971]	65.48%	–
O=C(/C=C/c1ccc(Cl)c(Cl)c1)NCCCCCN1CCC(c2c[nH]c3ccccc23)C(O)C1 (stereo not drawn) [TCMDC-139656]	–	-35.83%
CCNc1cc(C(=O)N[C@@H](Cc2ccccc2)[C@H](O)CNCCCc2ccc(OC)cc2)cc(N2CCCC2=O)c1 [TCMDC-141685]	6.049%	–
CN(c1cc(NC(=O)c2ccc(F)cc2)ccn1)C1CCN(Cc2cccc(O)c2)CC1 [TCMDC-134966]	-19%	–
CCOc1ccc2nc(C)cc(NN=Cc3cccc([N+](=O)[O-])c3)c2c1 [TCMDC-142049]	64.63%	–
CCNc1cc(C(=O)N[C@@H](Cc2ccccc2)[C@H](O)CNC23CCC(CC2)C3)cc(N2CCCCS2(=O)=O)c1 [TCMDC-135371]	58.44%	–
Cc1cc(OCCCN2CCC(NS(=O)(=O)c3cc(Br)c(Cl)s3)CC2)c2ccccc2n1 [TCMDC-136280]	-17.93%	–
